Experimental data from PubChem BioAssay (NCATS).
Inconclusive results are not listed. Entries that show only a call come without a potency. Values without a mark were called inactive. The source made the active and inactive calls. The call rests on the fitted dose curve; in most records, active means well fitted cell-killing curve with a large enough effect; inconclusive means small, poorly fitted or top-dose-only effect, or effect the other way; inactive means flat fitted curve, though single readings scatter.

The molecules below were run on CAOV3 (assay: Primary qHTS to identify gynecologic anti-cancer compounds using libraries of approved drugs and bioactive compounds (AID 1345084; further: nearly all actives have a fitted effect of over 55% in size)). Conditions: Gynecologic cancer cell panel viability, ATPlite luminescence, 48 h; series mostly up to 57.5 µM.
Text: National Center for Advancing Translational Sciences [NCATS] Assay Overview: Chemotherapeutic drug responses vary from cancer to cancer and from patient to patient. These variations could be caused by a number of factors including patient genomic background, tumor mutations, tumor heterogeneity, and aspects of drug treatment. Chemotherapeutic drug resistance is also a common issue and can lead to ineffective treatment and patient death. Here we have profiled the cell killing effects of thousands of compounds to characterize the responses in three gynecological cancers, identify cancer-selective compounds, and understand the diversity of responses to these compounds from pan-cancer suppressors to single cell line selective compounds. In this assay, we screened a 7,914 compound drug library that included approved drug and bioactive compounds in six ovarian, three cervical, and […] placental cancer cell lines using the ATPlite assay for cell viability. […] The cervical cancer cell lines included HeLa, Ca Ski, and C-33 A. The placental cancer cell lines included JEG-3. HEK 293T cells were used as the control cell line to determine the selectivity index. ATPlite is a luminescence based assay reliant on the conversion of a luciferase substrate to light in the presence of ATP. As a cytotoxic compound will suppress growth and decrease the number of cells, the concentration of ATP will decrease, and less light signal will be detected in the well.
Assay Protocol Summary: 1,000 cells in 4 uL of media were dispensed into white, solid bottom 1536-well plates using a Multidrop Combi (Thermo Scientific). The Assay plates were incubated for 16 hours at 37 C with 5% CO2 in assay plates, followed by the addition of 23 nL of DMSO or drug dissolved in DMSO. Each compound was assayed in five concentrations (0.092, 0.46, 2.3, 11.5, and 57.5 uM), using the automated Wako 1536 Pin Tool workstation and incubated at 37 C with 5% CO2 48 hours. 4 uL of ATPlite, the ATP monitoring reagent, was then added to the each well of the assay plates using the Multidrop Combi reagent dispenser followed by incubation for 15 minutes at room temperature. The resulting luminescence was measured using the ViewLux plate reader.

Row | SMILES | Potency | activity change, negative = cytotoxicity
1 | CC(=O)CCC(=O)O | inactive | 
2 | O=C(Oc1ccccc1C(=O)O)c1ccccc1O | inactive | 
3 | CC(C)c1c(C(=O)Nc2ccccc2)c(-c2ccccc2)c(-c2ccc(F)cc2)n1CC[C@@H](O)C[C@@H](O)CC(=O)O | inactive | 
4 | Cc1ccc(C(C)C)cc2c(C)ccc1-2 | inactive | 
5 | Oc1cccc(O)c1 | inactive | 
6 | CNC(=O)Oc1ccc2c(c1)[C@]1(C)CCN(C)[C@@H]1N2C | inactive | 
7 | NCCNCCNCCNCCN |  | 11.8% [at 11.6 µM]
8 | CCN(CC)CCOC(=O)C1(C2CCCCC2)CCCCC1 | inactive | 
9 | COc1ccc(Cl)cc1C(=O)NCCc1ccc(S(=O)(=O)NC(=O)NC2CCCCC2)cc1 | inactive | 
10 | CCCCC(CC)COC(=O)c1ccccc1O (stereo not given) | inactive | 
11 | O=C(O)CN1C(=O)c2cccc3cccc(c23)C1=O | inactive | 
12 | NCC(=O)CCC(=O)O | inactive | 
13 | CC(=O)OCC(=O)[C@@]1(O)CC[C@H]2[C@@H]3CCC4=CC(=O)CC[C@]4(C)[C@H]3C(=O)C[C@@]21C | inactive | 
14 | O=S(=O)(O)c1cc(I)c(O)c2ncccc12 | inactive | 
15 | O=Cc1ccccc1C=O | inactive | 
16 | N[C@@H](CSCCCO)C(=O)O | inactive | 
17 | CCN(CC)C(C)CN1c2ccccc2Sc2ccccc21 (stereo not given) | inactive | 
18 | O=C(O)[C@H](O)c1ccccc1 | inactive | 
19 | CN1CCOC(c2ccccc2)c2ccccc2C1 (stereo not given) | inactive | 
20 | CCN(CC)CCNC(=O)c1cc(Cl)c(N)cc1OC | inactive | 

Row | SMILES | Potency | activity change, negative = cytotoxicity
21 | O=C(CCCN1CCN(c2ccccn2)CC1)c1ccc(F)cc1 | inactive | 
22 | OC[C@H]1O[C@@H](O[C@@H]2[C@@H](CO)O[C@](O)(CO)[C@H]2O)[C@H](O)[C@@H](O)[C@H]1O | inactive | 
23 | O=C1O[C@H](CO)[C@@H](O)[C@H](O)[C@H]1O | inactive | 
24 | CCOc1nc2cccc(C(=O)O)c2n1Cc1ccc(-c2ccccc2-c2nn[nH]n2)cc1 | inactive | 
25 | OCC(CO)N[C@H]1C[C@](O)(CO)[C@@H](O)[C@H](O)[C@H]1O | inactive | 
26 | CC1=C(CC(=O)O)c2cc(F)ccc2/C1=C\c1ccc(S(C)=O)cc1 (stereo not given) | inactive | 
27 | CC1(C)CO[C@@H](CC(=O)O)CN1 | inactive | 
28 | CCN(CC)CCSC(=O)C(c1ccccc1)c1ccccc1 | inactive | 
29 | CC(O)CN(CCN(CC(C)O)CC(C)O)CC(C)O (stereo not given) | inactive | 
30 | CC(C)(C)C(=O)NCCCC(=O)O | inactive | 
31 | Cc1cc2nc3c(=O)[nH]c(=O)nc-3n(C[C@H](O)[C@H](O)[C@H](O)CO)c2cc1C | inactive | 
32 | C[C@](N)(Cc1ccc(O)cc1)C(=O)O |  | 1.31% [at 6.55 µM]
33 | N[C@H](C(=O)O)c1ccc(O)cc1 | inactive | 
34 | CC1=C(C/C=C(\C)CCC[C@H](C)CCC[C@H](C)CCCC(C)C)C(=O)c2ccccc2C1=O | inactive | 
35 | C[C@@H]1C[C@H]2[C@@H]3C[C@H](F)C4=CC(=O)C=C[C@]4(C)[C@@]3(F)[C@@H](O)C[C@]2(C)[C@@]1(O)C(=O)CO | inactive | 
36 | Cc1cc(C(C#N)c2ccc(Cl)cc2)c(Cl)cc1NC(=O)c1cc(I)cc(I)c1O (stereo not given) | inactive | 
37 | Cc1ncc(COP(=O)(O)O)c(C=O)c1O | inactive | 
38 | Cc1c(O)cccc1C(=O)N[C@@H](CSc1ccccc1)[C@H](O)CN1C[C@H]2CCCC[C@H]2C[C@H]1C(=O)NC(C)(C)C | inactive | 
39 | O=C(O)COc1nn(Cc2ccccc2)c2ccccc12 | inactive | 
40 | NC(=O)N/N=C/c1ccc([N+](=O)[O-])o1 | inactive | 
